# In the library only some 1.6% were active in any assay of this set; here they are far more common.
# KCNQ2 block: KCNQ2 (rat) channel inhibition; O88943; CHO-K1 KCNQ2, FluxOR thallium flux, 20 min; hits give low values; B-score at 10 µM; actives 1.1% (n = 310,000); AID 2156;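 active = fluorescence ratio B-score at most minus 3 library SDs, with starting brightness B-score within 2 library SDs, cut at about -5.5 in these data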
# Target sequence (O88943 whole entry, looked up): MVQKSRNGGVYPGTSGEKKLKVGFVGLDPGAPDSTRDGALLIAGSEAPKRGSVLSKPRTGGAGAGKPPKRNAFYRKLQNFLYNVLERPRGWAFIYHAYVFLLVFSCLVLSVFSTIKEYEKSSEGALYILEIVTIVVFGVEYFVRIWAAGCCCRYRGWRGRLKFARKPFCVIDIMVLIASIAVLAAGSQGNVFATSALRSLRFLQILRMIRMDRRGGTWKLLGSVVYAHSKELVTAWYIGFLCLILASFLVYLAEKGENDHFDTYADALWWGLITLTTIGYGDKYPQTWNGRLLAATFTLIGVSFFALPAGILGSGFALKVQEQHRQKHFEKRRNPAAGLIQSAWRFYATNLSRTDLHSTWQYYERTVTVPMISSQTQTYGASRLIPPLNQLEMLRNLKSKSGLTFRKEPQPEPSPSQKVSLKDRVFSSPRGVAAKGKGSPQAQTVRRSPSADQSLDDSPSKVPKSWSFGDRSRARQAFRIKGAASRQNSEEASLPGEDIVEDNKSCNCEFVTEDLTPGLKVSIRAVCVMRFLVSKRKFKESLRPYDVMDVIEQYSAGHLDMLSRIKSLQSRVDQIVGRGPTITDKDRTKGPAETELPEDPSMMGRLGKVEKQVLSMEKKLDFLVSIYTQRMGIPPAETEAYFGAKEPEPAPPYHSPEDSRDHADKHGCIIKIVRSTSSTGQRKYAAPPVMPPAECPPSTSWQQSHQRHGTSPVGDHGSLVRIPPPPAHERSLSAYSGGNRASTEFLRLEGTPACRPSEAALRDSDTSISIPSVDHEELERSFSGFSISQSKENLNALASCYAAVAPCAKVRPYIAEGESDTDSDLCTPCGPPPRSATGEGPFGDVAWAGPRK
# KCNQ2 pot: potentiators of rat KCNQ2 potassium channel. AID 2239. actives 0.54% (n = 310,000). B-score at 10 µM. O88943. CHO-K1 KCNQ2, FluxOR thallium flux fluorescence; hits give high values;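 active = fluorescence ratio B-score at least 3 SD of library B-scores, with initial fluorescence B-score within 3 of them, cut at about 5.3 in these data; same plate scores as AID 2156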;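 note: B-score of peak minus minimum over baseline fluorescence ratio after K+ and Tl+ stimulus; positive B-score means potentiation of KCNQ2 with more thallium influx and brighter signal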
# Kir21 confirm: confirmation of mouse Kir2.1 potassium channel inhibitors | actives 41% (n = 2,300) | Tl flux remaining, % of negative control (hits give low values), % at 10 µM | shares compounds with KCNQ2 pot | Kir2.1-expressing cells, FluxOR thallium flux fluorescence; hits give low values;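 active = Primary-screen hit whose thallium flux fell at least 3 control SD below untreated wells in both duplicates, with normal baseline fluorescence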
# HEK293 ctr: counter-screen for Kir2.1 inhibitors: effect in parental HEK293 cells. shares compounds with KCNQ2 pot. actives 19% (n = 2,300). FluxOR signal as % of negative control (100 = no effect), % at 10 µM. FluxOR thallium flux fluorescence; 0% = unstimulated blank wells;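 active = dye signal at least 3 control SD above or below untreated wells in both duplicates, raw fluorescence within 3, either direction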;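 note: percent is based on the flux ratio of peak minus minimum fluorescence over baseline F0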
# CHO-K1 ctr: counter-screen for KCNQ2 potentiators: effect in parental CHO-K1 cells | shares compounds with KCNQ2 pot | FluxOR thallium flux fluorescence; zero = vehicle mean+3SD, 100% = vehicle-minus-blank window | activity increase over 3SD of controls, % at 10 µM | actives 43% (n = 1,200) | AID 2282;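 active = signal rise of at least 3 SD above the untreated control mean, in both duplicate wells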;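 note: counter screen of KCNQ2 potentiator hits so any rise reflects channel-independent effects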
# KCNQ1 pot spec: tests whether KCNQ2 potentiators also act on human KCNQ1. activation over 3SD threshold, % at 10 µM. shares compounds with KCNQ2 pot. actives 28% (n = 1,200). AID 2283. CHO KCNQ1 stable, FluxOR thallium flux fluorescence; beyond 3SD, as % of vehicle-control signal;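 active = fluorescence ratio rise of at least 3 SD of vehicle wells above their mean, in both replicate wells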
# KCNQ2 pot confirm: confirmation of rat KCNQ2 potassium channel potentiators. potentiation, less the hit threshold, % at 10 µM. shares compounds with KCNQ2 pot. AID 2287. actives 68% (n = 1,200). CHO-KCNQ2 cells, FluxOR thallium flux fluorescence;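 active = fluorescence ratio rising 3 SD or more over the vehicle control mean in both replicates, plus primary screen hit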;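 note: peak minus minimum thallium fluorescence divided by baseline after K/Tl stimulus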
# Kir21 spec: selectivity of KCNQ2 potentiators: effect on mouse Kir2.1. shares compounds with KCNQ2 pot. HEK293 Kir2.1, FluxOR thallium flux fluorescence. activity over 3SD threshold, % at 10 µM. actives 2% (n = 1,200). AID 2345;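 active = fluorescence ratio rise of at least 3 SD above the vehicle-control mean, seen in both replicates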
# KCNQ2 W236L pot: potentiates the retigabine-insensitive rat KCNQ2 W236L mutant channel; shares compounds with KCNQ2 pot; CHO KCNQ2-W236L, automated patch clamp current; current increase over 3SD of negative controls (%), hits give high values, % at 25 µM; actives 10% (n = 940); AID 2558;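 active = current increase at least 3 SD of the untreated controls above them in both duplicate recordings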
# Hits are given with their value; - = inactive; . = no result given.
SMILES,KCNQ2 block,KCNQ2 pot,Kir21 confirm,HEK293 ctr,others
COc1ccc(CCNC(=O)c2ccccc2N(C)S(=O)(=O)c2ccccc2)cc1,-,-,.,.,
CCCNc1nc(-c2cc(-c3ccc(Cl)cc3)on2)cc(C(C)C)n1,-,-,.,.,
S=c1[nH]cnc2scc(-c3ccc(Cl)cc3)c12,-,9.6,-,142%,CHO-K1 ctr=-;KCNQ1 pot spec=-;KCNQ2 pot confirm=14;Kir21 spec=-;KCNQ2 W236L pot=-
S=c1[nH]cnc2sc(-c3ccccc3)cc12,-,24,-,-,CHO-K1 ctr=-;KCNQ1 pot spec=-;KCNQ2 pot confirm=70.5;Kir21 spec=-;KCNQ2 W236L pot=-
c1ccc(-c2csc3ncnc(N4CCc5ccccc5C4)c23)cc1,-,.,-,-,
COCC(=O)NNC(=S)Nc1cccc(C)c1C,-,.,.,.,
CCN(C(=O)c1cc2c(=O)[nH]c3ccc(C)cc3c2s1)c1cccc(C)c1,-,-,.,.,
CCOC(=O)c1ccc(NC(=O)c2nc[nH]c2C(=O)N2CCC(C)CC2)cc1,-,-,.,.,
COC(=O)C1=C(C)N(Cc2ccccc2)C(=NCc2ccccc2)N[C@H]1c1cccc(F)c1,-,.,19.0%,-,
Cc1ccc(CNC(=O)C2CCN(S(=O)(=O)c3ccc4c(c3)CC(C)N4C(=O)C3CCC3)CC2)o1 (configuration not stated),-,6.6,-,-,CHO-K1 ctr=-;KCNQ1 pot spec=-;KCNQ2 pot confirm=-;Kir21 spec=-
CCCCC(CC)CNS(=O)(=O)c1ccc2c(c1)CCN2C(=O)CCC(=O)O (configuration not stated),-,.,-,-,
Cc1cc(N/N=C/c2cccc([N+](=O)[O-])c2)nc(-n2nc(C)cc2C)n1,-,-,.,.,
Cc1cccc(NC(=O)C2CC(=O)n3cnnc3S2)c1 (configuration not stated),-,.,.,.,
c1ccc(COc2ccc(CNCc3cccs3)cc2)cc1,-,.,10.5%,72.0%,
CCOc1cc(CNCCO)cc(Br)c1OCc1ccccc1Cl,-7.4,-,-,-,
CCOC(=O)c1ccc2c(c1)n(CC)c(/C=C/N(C)c1ccccc1)[n+]2CC,-,.,.,.,
COc1ccccc1CNC(=O)c1sccc1-c1ccccc1,-,.,74%,-,
CN1CCN(S(=O)(=O)c2cccs2)CC1,-,-,.,.,
O=C(CSc1nncn1-c1ccccc1)Nc1ccccc1F,-,.,.,.,
N#C/C(=N\Nc1cccc(C(F)(F)F)c1)C(=O)c1csc(-c2cccnc2)n1,-,6.4,-,70%,CHO-K1 ctr=19;KCNQ1 pot spec=-;KCNQ2 pot confirm=-;Kir21 spec=-
Cc1cc(C)cc(OCC(=O)OCC(=O)N(C)CC(=O)Nc2ccc(F)cc2)c1,-,8.3,-,-,CHO-K1 ctr=18;KCNQ1 pot spec=-;KCNQ2 pot confirm=19;Kir21 spec=-;KCNQ2 W236L pot=-
CCOC(=O)C(=O)N1CCN(c2cc3c(cc2[N+](=O)[O-])n(C)c(=O)n3C)CC1,-,-,.,.,
Cc1ccc(C(C)C)c(OCCCN(C)Cc2ccccc2)c1,-,.,.,.,
CN(C)c1ccc(/C=C/c2ccc3ccccc3[n+]2C)cc1,-,.,-,-,
CC(=O)Nc1ccc(Nc2nc(-c3sc(C)nc3C)cs2)cc1,-,.,.,.,
SMILES,KCNQ2 block,KCNQ2 pot,Kir21 confirm,HEK293 ctr,others
O=C(N1CCOCC1)C1(c2ccc(Cl)cc2)CCCC1,-,.,.,.,
CC(C)(C)c1ccc(OCC(=O)NCc2ccco2)c(Br)c1,-,5.4,-,-,CHO-K1 ctr=-;KCNQ1 pot spec=-;KCNQ2 pot confirm=4.0;Kir21 spec=-;KCNQ2 W236L pot=-
COc1ccc(CC(=O)Nc2ccccc2N2CCCC2)cc1,-,-,62.0%,-,
C=CCn1c(SCc2ccccc2C#N)nnc1-c1cc(Br)ccc1O,-,.,-,-,
Cc1ccc(C(C)(C)C)c(OCCCn2ccnc2)c1,-,.,.,.,
Cc1c(C(=O)NC2CCN(Cc3ccccc3)C2)oc2ccc(Br)cc12 (configuration not stated),-,.,59.5%,-,
O=C(N/N=C/c1cccc(Oc2ccccc2)c1)c1cccc(O)c1,-,.,74.0%,-,
O/N=C/c1cn(-c2ccccc2)nc1-c1cccnc1,-,.,.,.,
Cc1cccc(NC(=S)NC(=O)c2ccco2)c1C,-,9.9,-,364.5%,CHO-K1 ctr=-;KCNQ1 pot spec=-;KCNQ2 pot confirm=46.0;Kir21 spec=-;KCNQ2 W236L pot=-
COC(=O)c1cnc2ccccc2n1,-,-,.,.,
CCOC(=O)N1CCC(NS(=O)(=O)c2ccc3c(c2)OCC(=O)N3)CC1,-,.,.,.,
COc1ccccc1NC(=O)CSc1nc(=O)n(CCN2CCOCC2)c2c1CCC2,-,-,.,.,
CCc1ccc(OCC(=O)NCc2ccco2)c(Br)c1,-,7.85,-,-,CHO-K1 ctr=-;KCNQ1 pot spec=-;KCNQ2 pot confirm=22.1;Kir21 spec=-;KCNQ2 W236L pot=-
COc1ccc(CCNC(=O)c2coc(=O)c(Br)c2)cc1,-,-,.,.,
NC(N)=N/N=C/c1ccc(OCc2ccccc2)cc1,-6.77,-,16.5%,-,
CC1(C)S[C@@H]2[C@H](NC(=O)[C@H](N)c3ccccc3)C(=O)N2[C@H]1C(=O)O,-,.,.,.,
NS(=O)(=O)c1ccc(CCNCc2cc(Cl)ccc2OCc2ccccc2)cc1,-,-,.,.,
Cc1ccc(O)c(/C=N/NC(=O)Cc2ccc(Cl)cc2)c1,-,5.3,-,-,CHO-K1 ctr=-;KCNQ1 pot spec=43;KCNQ2 pot confirm=-;Kir21 spec=-
Cc1nn2c(NCCN(C)C)c3c(nc2c1-c1ccccc1)CCCC3,-,6.1,.,.,CHO-K1 ctr=-;KCNQ1 pot spec=-;KCNQ2 pot confirm=-;Kir21 spec=-
CN(C)CCCn1c(NC(=O)C2CCCCC2)nc2ccccc21,-,-,.,.,
CCOC(=O)CNC(=O)c1ccc(Br)s1,-,.,.,.,
CCSc1nnc2nc(C)cc(C)n12,-,-,.,.,
O=C(NCC(=O)N(Cc1ccco1)C(C(=O)NC1CCCCC1)c1cccnc1)c1cccs1 (configuration not stated),-,.,.,.,
CCOc1ccc2nc(Nc3nc(CSc4nnnn4-c4ccccc4)cc(=O)[nH]3)nc(C)c2c1,-,-,.,.,
CCN(Cc1ccccc1)C(=O)COC(=O)c1cc(Cl)nc(Cl)c1,-,.,.,.,
SMILES,KCNQ2 block,KCNQ2 pot,Kir21 confirm,HEK293 ctr,others
CC(/C=C1\SC(=S)N(NC(=O)c2ccncc2)C1=O)=C\c1ccccc1,-,-,.,.,
CC(=O)c1ccc(OC(=O)CN2C(=O)c3ccccc3C2=O)cc1,-,.,.,.,
O=C(O)C1CCN(Cc2cnn(-c3ccccc3)c2-n2cccc2)CC1,-,-,.,.,
COc1ccc(Br)cc1S(=O)(=O)N1CCOCC1,-,-,.,.,
CCOC(=O)CN(C(=O)COc1nc(-c2ccccc2)cc(C)c1C#N)c1cccc(OC)c1,-,.,.,.,
O=C(NC(=S)N1CCCCCC1)c1ccccc1Cl,-,-,.,.,
CC1=NN(c2ccc(Cl)c(C(=O)O)c2)C(=O)/C1=C\c1ccc(-c2ccc(C(=O)O)cc2)o1,-,-,.,.,
Oc1ccccc1CN1CCN(C(O)(c2ccccc2)c2ccccc2)CC1,-,.,65.5%,-,
OC(CNCCc1ccccc1)c1ccccc1 (configuration not stated),-,-,44%,-,
O=C(N/N=C/c1ccc(COc2ccc(Br)cc2)o1)c1ccc2c(c1)OCO2,-,5.71,-,-,CHO-K1 ctr=-;KCNQ1 pot spec=-;KCNQ2 pot confirm=-;Kir21 spec=-

# Screening results (PubChem)
